Assay outcomes (PubChem BioAssay)
Rows were chosen to be rich in hits. Some 4.1% of all compounds tested hit in one or more screens of this group.
ssDAF12 agonist: S. stercoralis DAF-12 nuclear receptor activators, primary screen, cell-based, luminescence, HEK293, GRIP1 co-expression, lit1-tk-luc; HEK293 ssDAF-12/GRIP1 lit1-tk-luc reporter; % of 3 µM dafachronic acid response; activation, % at 6.8 µM; 370,000 tested, 1% active;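 active = activation above the mean over all tested compounds plus 3 SD, cut at about 0.9% in these data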;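 also: 0% = DMSO-only wells and 100% = 3 µM delta7-dafachronic acid wells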
hgDAF12 agonist: H. glycines DAF-12 receptor agonists, primary screen, cell-based, luminescence, HEK293, GAL4 fusion, UAS-luciferase. Nuclear hormone receptor DAF-12 (Heterodera glycines), GAL4 fusion. 370,000 tested, 1.8% active. HEK293 GAL4-hgDAF12 UAS-luciferase reporter, agonist luminescence; normalized to butyrate control. activation, % at 6.8 µM;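 active = activation above a cutoff set at the mean of all screened compounds plus 3 SD, cut at about 10% in these data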;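 also: 0% = DMSO wells and 100% = sodium butyrate wells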
DAX1 inh-1: DAX1 (NR0B1) inhibitors on StAR promoter, primary screen, cell-based, luminescence, SF-1 (NR5A1), full-length DAX-1 | HEK293T StAR-luciferase reporter, SF-1/DAX-1 repression relief | inhibition, % at 6.8 µM | 370,000 tested, 1.1% active | AID 652010, 2013;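 active = inhibition above the mean over all tested compounds plus 3 SD, cut at about 3.6% in these data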;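 also: 0% = DAX-1 cells with DMSO and 100% = cells lacking DAX-1 with DMSO; higher inhibition means more luminescence from relief of DAX-1 repression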
DAX1 inh-2: DAX1 (NR0B1) inhibitors, primary screen, cell-based, HEK293, Gal4-DAX1, luciferase luminescence; HEK293 Gal4-DAX1 luciferase reporter; inhibition, % at 6.75 µM; 340,000 tested, 0.99% active; AID 504766, 2011;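 active = inhibition above the mean over all tested compounds plus 3 SD, cut at about 4.2% in these data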;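 also: 0% = DAX1-transfected cells with DMSO and 100% = empty-vector control cells with DMSO; inhibition shows as a rise in luminescence from relieved DAX1 repression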
Target sequence (P51843 207-470 limits assumed): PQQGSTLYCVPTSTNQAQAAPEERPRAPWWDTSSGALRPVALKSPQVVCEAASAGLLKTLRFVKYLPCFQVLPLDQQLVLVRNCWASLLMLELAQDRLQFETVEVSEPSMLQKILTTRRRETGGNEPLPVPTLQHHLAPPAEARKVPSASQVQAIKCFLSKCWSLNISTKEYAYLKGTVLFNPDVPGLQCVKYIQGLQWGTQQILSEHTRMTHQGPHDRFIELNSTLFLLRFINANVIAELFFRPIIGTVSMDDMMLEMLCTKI
hcDAF12 agonist: H. contortus DAF-12 nuclear receptor activators, primary screen, cell-based, luminescence, HEK293, lit1-tk-luc reporter; 370,000 tested, 1.4% active; HEK293 hcDAF-12 lit1-tk-luc reporter; 0% DMSO, 100% Δ7-dafachronic acid; activation, % at 6.8 µM;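 active = activation above the mean of all tested compounds plus 3 SD, cut at about 5.5% in these data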;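 also: 100% = response to 3 µM Δ7-dafachronic acid high control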
LXRb hcDAF ctr: LXR agonists, Gal4 luciferase reporter, confirmation, counter-screen for hcDAF-12 agonist project, cell-based, luminescence, HEK293, H. contortus campaign | shares compounds with hcDAF12 agonist | HEK293 Gal4-LXR tk-luc reporter, 24 h; normalized: DMSO 0%, positive control 100% | activation, % at 6.8 µM | 3,400 tested, under 10 active | AID 743027, 2013;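 active = mean percent activation of the reporter above a cutoff set as the average over tested compounds plus their standard deviation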
hcDAF12 ag: H. contortus DAF-12 receptor agonists, confirmation, cell-based, luminescence, HEK293, lit1-tk-luc, triplicate; shares compounds with hcDAF12 agonist; HEK293 hcDAF-12 lit1-tk-luc reporter; % of Δ7-dafachronic acid response; activation, % at 6.8 µM; 3,400 tested, 61% active;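 active = mean activation across triplicate tests above the threshold derived from the earlier primary screen, cut at about 5.5% in these data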;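 also: 0% = DMSO only wells and 100% = 3 µM Δ7-dafachronic acid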
An asterisk follows results filed as active; · = not tested or not shown.

SMILES | ssDAF12 agonist | hgDAF12 agonist | DAX1 inh-1 | DAX1 inh-2 | hcDAF12 agonist | LXRb hcDAF ctr | hcDAF12 ag
COc1ccc(NC(=O)c2cccc(F)c2)cc1Cl | -1 | 9 | 0 | 2 | 2 | · | ·
CCOC(=O)N1N=C(c2ccc(OC)cc2)CC1(O)C(F)(F)F (stereo unspecified) | 1.8* | 9 | 4.1* | 1 | 7.9* | 1 | 6.4*
CCOC(=O)[C@@]12CCCC=C1N(CCc1ccc(Cl)cc1)C(=O)[C@H]2CC(=O)N1CCC(c2ccccc2)CC1 | -1 | 0 | -1 | · | -2 | · | ·
O=C(C(=O)N1CCC(CNS(=O)(=O)c2ccccc2)CC1)c1cc2ccccc2o1 | -2 | -2 | 0 | · | -1 | · | ·
Nc1nc(-c2ccccc2)c(N=Nc2cccc3ccccc23)s1 | 0 | 0 | -1 | 0 | 3 | · | ·
CCN1CCCC1CNC(=O)c1cc2ccc(OC)cc2[nH]1 (stereo unspecified) | 0 | 3 | 1 | 0 | 6.6* | 0 | 2
COc1ccc(C)cc1NC(=O)n1ncc2cc(Cl)ccc21 | 1 | 4 | 0 | 0 | 7.4* | 0 | 3
CC(C)[C@H](NC(=O)c1ccccc1)C(=O)N1CCC[C@H]1C(=O)NCc1ccccc1 | -1 | 2 | 0 | · | -1 | · | ·
CC(C)CN(C(=O)COC(=O)C12CC3CC(CC(C3)C1)C2)c1c(N)n(Cc2ccccc2)c(=O)[nH]c1=O | -1 | 2 | 2 | 2 | 0 | · | ·
C/C(=C\C(=S)Nc1ccccc1)Nc1ccc2ccccc2c1 | 0 | 3 | 0 | -1 | 6.9* | 1 | 5
O=C(Nc1cccc(-c2cn3cccnc3n2)c1)c1ccc2c(c1)OCO2 | -2 | 4 | -1 | 1 | -1 | · | ·
CC(=O)Nc1nc(-c2ccc(Cl)cc2)nc(C)c1C(C)=O | 4.1* | 3 | 0 | 3 | 6.6* | 0 | 4
C[C@H]1[C@@H](c2ccccc2)Oc2ccc(Cl)cc2S(=O)(=O)N1Cc1cccc(Cl)c1 | -1 | 1 | 0 | · | 2 | · | ·
CN(c1ccccc1)c1ccc(/C=N/N2CCOCC2)cc1 | -1 | 11* | 2 | 5.8* | 7.0* | 1 | 5.9*
C#CCOCCOCCOCCNc1nc(N2CCN(C(=O)[C@H](CCCCN)n3cc([C@@H](N)CC(C)C)nn3)CC2)nc(N2CCN(C(=O)[C@H](Cc3cc4ccccc4[nH]3)n3cc([C@@H](N)CC(C)C)nn3)CC2)n1 | -1 | 4 | · | · | 8.1* | 0 | 4
O=C(c1ccc(CS(=O)(=O)c2ccc(Br)cc2)o1)N1CCCC1 | -2 | 0 | 2 | 1 | -1 | · | ·
Oc1[nH]c2ccccc2c1/C=N/N1CCCCC1 | 0 | 3 | 1 | 0 | 14* | 0 | 4
O=C(O)c1ccc(N/N=C/c2cccc3cccnc23)cc1 | 2.0* | 13* | 3 | 1 | 8.1* | 1 | 7.9*
O=C(c1ccc2c(c1)OCO2)N1CCc2ccccc21 | 1.1* | 3 | 1 | -2 | 7.1* | 0 | 4
Cc1ccc(NC(=O)c2nsc(Cl)c2Cl)cc1 | 2.1* | 11* | 3 | 5.8* | 13* | 2 | 14*
COC(=O)c1cc2c(c3c4cc(OC)ccc4n(S(=O)(=O)c4ccccc4)c13)C(=O)N(C)C2 | -1 | -2 | 0 | · | 0 | · | ·
Cc1ccc(C)c(S(=O)(=O)N2CCCCC2CCNC(=O)C(=O)NCc2ccncc2)c1 (stereo unspecified) | -1 | -2 | -2 | -1 | -1 | · | ·
COC(=O)C1=C(C)N(Cc2ccccc2C(F)(F)F)C(=NCC2CC2)NC1c1ccc(C(F)(F)F)cc1 (stereo unspecified) | 0 | 1 | 0 | · | -1 | · | ·
Cc1ccc(NCC(=O)N/N=C/c2cc3ccccc3nc2Cl)cc1 | 2.0* | 14* | 1 | 1 | 7.6* | 0 | 5.6*
Cc1cc(C)c2nc(/N=C(\N)NC(=O)c3ccccc3)nc(C)c2c1 | 0 | 5 | 1 | 2 | 6.9* | 0 | 2
SMILES | ssDAF12 agonist | hgDAF12 agonist | DAX1 inh-1 | DAX1 inh-2 | hcDAF12 agonist | LXRb hcDAF ctr | hcDAF12 ag
COCCNC(=O)C1CC(c2ccccc2[N+](=O)[O-])=NO1 (stereo unspecified) | -1 | 1 | 0 | 2 | -1 | · | ·
COc1ccc(N(CC(=O)NC2CCCC2)C(=O)CCC(=O)Nc2cc(C)on2)cc1OC | 0 | 1 | 0 | 1 | 3 | · | ·
COc1cccc(CNc2nc3cc(C(C)=C(C)C)sc3c(=O)n2C)c1 | -1 | 3 | -2 | · | -1 | · | ·
O=C(Nc1nccs1)C1Cc2ccccc2CN1S(=O)(=O)c1ccc(F)cc1 (stereo unspecified) | 1 | 12* | 3 | 1 | 11* | 1 | 7.7*
O=C1CS/C(=N\NC(=O)c2ccccc2)N1 | -1 | 0 | 0 | · | -2 | · | ·
Cn1cccc1C(=O)NCC1CCCCC1 | -1 | 10 | -1 | 0 | 0 | · | ·
N#CC1=C(N)C(C#N)(C#N)C2(C(=O)Nc3ccccc32)C2CCCC=C12 (stereo unspecified) | 0 | -1 | 1 | -2 | 6.8* | 0 | 1
C#CCOCCOCCOCCNc1nc(N2CCN(C(=O)[C@H](CCCCN)n3cc([C@@H](N)CC(C)C)nn3)CC2)nc(N2CCN(C(=O)[C@H](Cc3cc4ccccc4[nH]3)n3cc([C@@H](N)Cc4ccc(O)cc4)nn3)CC2)n1 | · | · | · | 0 | · | · | ·
O=C(CN1C(=O)C2C3C=CC(C4CC34)C2C1=O)Nc1cnc2ccccc2c1 (stereo unspecified) | 0 | 1 | 0 | 3 | 7.5* | 0 | 2
COc1ccc(OCCCC(=O)Nc2ccc(S(=O)(=O)N3CCOCC3)cc2)cc1 | -2 | -5 | -3 | -1 | 2 | · | ·
COc1ccc2nc(-c3ccc(F)cc3)sc2c1 | 1.0* | 11* | 3 | -2 | 9.3* | 1 | 6.7*
O=C(CC(=O)c1c(F)cccc1Cl)c1ccccc1O | 0 | 7 | 0 | 2 | 9.1* | 0 | 6.9*
O=C(NCCc1cccc(Cl)c1)c1cc([N+](=O)[O-])ccc1Cl | -2 | -2 | -2 | -3 | 6.7* | 0 | 0
C#CCN(C[C@H]1[C@H](OC(=O)Nc2cccs2)[C@H](OC(=O)Nc2cccs2)CN(C(=O)OC(C)C)N1C(=O)OC(C)C)S(=O)(=O)c1ccc(C)cc1 | -2 | -1 | -2 | · | -1 | · | ·
c1ccc(-c2csc(Nc3ccccn3)n2)cc1 | 2.7* | 18* | 2 | 3 | 14* | 2 | 17*
Cn1c2ccccc2n2c(=O)c(Cl)c(-c3ccccc3)c(C#N)c12 | 0 | 1 | 0 | 0 | 1 | · | ·
O=C(N/N=C/c1c(Cl)[nH]c2ccccc12)c1ccc2c(c1)OCCO2 | 1.3* | 8 | 0 | · | 9.1* | 0 | 9.1*
